Results from ChEMBL document CHEMBL3988442, “University of Dundee, Small-Polar-MMV Screening Library” (2021).

Target: T1, Aspartate--tRNA(Asp/Asn) ligase (Mycobacterium tuberculosis (strain ATCC 25618 / H37Rv)) (UniProt P9WFW3)
T1 sequence (whole entry): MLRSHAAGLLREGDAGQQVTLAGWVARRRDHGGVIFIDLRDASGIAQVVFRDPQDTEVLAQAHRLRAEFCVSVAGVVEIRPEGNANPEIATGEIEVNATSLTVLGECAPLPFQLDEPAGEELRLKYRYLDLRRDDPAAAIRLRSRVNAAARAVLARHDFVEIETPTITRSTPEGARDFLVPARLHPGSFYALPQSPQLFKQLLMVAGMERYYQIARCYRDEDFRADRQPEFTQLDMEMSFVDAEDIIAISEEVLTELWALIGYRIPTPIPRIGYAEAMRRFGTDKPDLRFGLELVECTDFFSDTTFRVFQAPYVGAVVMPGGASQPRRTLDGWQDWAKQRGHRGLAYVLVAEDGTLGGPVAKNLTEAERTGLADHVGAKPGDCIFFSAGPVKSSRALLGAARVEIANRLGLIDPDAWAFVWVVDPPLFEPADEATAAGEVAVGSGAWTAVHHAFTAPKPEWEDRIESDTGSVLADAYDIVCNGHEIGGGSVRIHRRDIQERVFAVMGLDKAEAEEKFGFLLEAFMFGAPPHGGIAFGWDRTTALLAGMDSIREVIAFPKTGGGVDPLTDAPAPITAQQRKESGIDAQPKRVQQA
Experiment: Assay for Asp RNA synthetase-1 from Mycobacterium tuberculosis
Type: functional
Design: scale not given: in the data most compounds retested in dose-response had high values
Settings: 30 µM

Row | Structure (SMILES) | Percent Effect [%]
1 | Cc1ncccc1NC(=O)[C@H]1C[C@@H]2CCN(Cc3nccs3)C[C@@H]2O1 | -3.35
2 | CCc1cnc(N2CCC3(CC2)CN(c2cccnc2)C(=O)CO3)nc1 | 6.49
3 | CCSc1ccc(C(=O)Nc2c(C)nn(C(C)C)c2C)cn1 | -2.39
4 | COc1ncccc1CNC(=O)c1cccnc1O | -1.39
5 | c1ccc(Cn2ccnc2CN2CCOC(Cn3cccn3)C2)cc1 (stereo not given) | -3.22
6 | Cc1nc(N2CCCC2)nc2c1CN(C(C)C)CC2 | 1.86
7 | Cc1cccnc1NC(=O)NC(C)Cn1cccn1 (stereo not given) | -3.52
8 | Cc1cc2cc(C(=O)N3CC[C@H](O)[C@]4(CCCO4)C3)ccc2o1 | 1.13
9 | Cc1ncsc1C(=O)Nc1cccc(OCC(F)F)n1 | -0.449
10 | CC(NC(=O)NCCCc1n[nH]c(N)c1C#N)c1cccs1 (stereo not given) | -7.85
11 | COCCN(C)C[C@@H]1CN(C(=O)c2cccc(C(F)(F)F)c2)C[C@@H]1CO | -4.52
12 | N#CCCCS(=O)(=O)N1CCCC1CC(=O)c1cccs1 (stereo not given) | 0.747
13 | NC(=O)c1ccc(CN2CCCC(O)C2)cc1 (stereo not given) | -3.73
14 | CN1CCc2onc(CNc3ncccn3)c2C1 | 6.7
15 | CC(C)CCCNC(=O)Nc1ccc(F)c(C(N)=O)c1 | -3.06
16 | O=C(c1c[nH]c(=O)c(Cl)c1)N1C[C@@H]2CC[C@H](C1)N(Cc1ccccc1)C2 | -1.71
17 | O=C1NC2(CCN(C(=O)Cc3ccsc3)CC2)CC1c1ccncc1 (stereo not given) | 1.5
18 | COc1ccccc1OCC(=O)Nc1ncccc1Cl | -0.641
19 | c1ccc2sc(CN3CCOC(Cn4cccn4)C3)nc2c1 (stereo not given) | -0.285
20 | Cc1occc1C(=O)N1CCC2(CCC2NC(=O)c2ccn(C)c2)CC1 (stereo not given) | -3.29

Row | Structure (SMILES) | Percent Effect [%]
21 | O=C(Cn1c(=O)n(Cc2ccco2)c2ncccc21)NC1CCCCC1 | -3.2
22 | CN(CCNC(=O)c1scnc1Cl)c1ccccc1 | 2.87
23 | Cc1ccc(C(N)c2cccc(S(C)(=O)=O)c2)cc1 (stereo not given) | -0.691
24 | CC(C)Oc1cccc(C(O)CNC(=O)CCc2ccncc2)c1 (stereo not given) | -1.28
25 | Cc1cnc(CN(C)CC2CCCN2c2cccnn2)cn1 (stereo not given) | 2.77
26 | CCS(=O)(=O)N1CCO[C@H]2[C@H](OCC3CCCC3)CC[C@@H]21 | -2.82
27 | CC(C)c1cc(NC(=O)c2ccc(C(=O)NC(C)(C)C)cc2)[nH]n1 | -0.941
28 | CC(C)N(C)C(=O)C1=NOC2(CCN(C(=O)c3ccccn3)C2)C1 (stereo not given) | 2.07
29 | Cc1cnn(CCNCCCOc2ccccc2)c1 | -1.12
30 | CC(=O)N1CC[C@@H]2CN(C(=O)c3ccco3)CCO[C@@H]2C1 | 4.25
31 | COc1ccc2c(c1)C1(CCN(Cc3ccncc3)CC1)N(C)CC2 | 2.26
32 | Cc1ccc(NC(=O)N2C[C@H]3CC[C@@H]2CN(Cc2cscn2)C3)cc1 | -2.57
33 | COc1ccc(CN2CCc3ncnc(C4CCOC4)c3CC2)cc1 (stereo not given) | -0.146
34 | Cc1ccc2cnn(CCC(=O)Nc3c(C)nn(C)c3C)c2c1 | 0.535
35 | Cc1nnc2n1CCN(Cc1csc(-c3ccc(F)cc3)n1)C2 | 2.74
36 | CCc1noc(C)c1C(=O)N(C)Cc1ncc(C)c(OC)c1C | -1.73
37 | Cc1cc(CNCc2c(C)nn(C)c2N2CCOCC2)no1 | -2.57
38 | c1nc2n(n1)CC(NCc1nc(-c3ccsc3)no1)CC2 (stereo not given) | 4.69
39 | Cc1cnc(CN2CCC(N(C)Cc3nnc(C4CC4)n3C)C2)cn1 (stereo not given) | 5.06
40 | COc1ccc(-c2noc(C(=O)NCCN3CCCCC3)n2)cc1OC | -1.25
